# Read-outs that look alike come from different tables or passages of the source.
# Assays:
# Design in all cases: species or system human, MV4-11 + K-562 + COLO205 + SK-N-BE2 + OVCAR-8
# EPHA4 = conditions: read-out: apparent Kd, n = 1
# EPHB2 = conditions: read-out: apparent Kd, n = 1
# EPHB4 = conditions: read-out: apparent Kd, n = 1
# GSK3B = conditions: read-out: apparent Kd, compound concentrations: 100 nM and 1000 nM (sheet 'Samples'), n = 1
# PLK4 = conditions: read-out: apparent Kd, compound concentrations: 100 nM and 1000 nM (sheet 'Samples'), n = 1
# TNK2 = conditions: read-out: apparent Kd, compound concentrations: 100 nM and 1000 nM (sheet 'Samples'), n = 1
# ACVR2B = conditions: read-out: apparent Kd, compound concentrations: 100 nM and 1000 nM (sheet 'Samples'), n = 1
# EPHA2 = conditions: read-out: apparent Kd, n = 1
# TGFBR2 = conditions: read-out: apparent Kd, n = 1
# ADCK3 = conditions: read-out: apparent Kd, compound concentrations: 100 nM and 1000 nM (sheet 'Samples'), n = 1
# CDKL5 = conditions: read-out: apparent Kd; compound concentrations: 100 nM and 1000 nM (sheet 'Samples'), CATDS: 2.2966868813045101E-2; n = 1
# MAP4K5 = conditions: read-out: apparent Kd, n = 1
# TAOK1 = conditions: read-out: apparent Kd, n = 1
# MAP2K2 = conditions: read-out: apparent Kd, compound concentrations: 100 nM and 1000 nM (sheet 'Samples'), n = 1
# BMPR1A = conditions: read-out: apparent Kd; compound concentrations: 100 nM and 1000 nM (sheet 'Samples'), CATDS: 4.5522705937236799E-2; n = 1
# MAPK11 = conditions: read-out: apparent Kd, n = 1
# SYK = conditions: read-out: apparent Kd, n = 1
# NUAK1 = conditions: read-out: apparent Kd; compound concentrations:100 nM and 1000 nM (sheet 'Samples'); n = 1
# NQO2 = conditions: read-out: apparent Kd; compound concentrations:100 nM and 1000 nM (sheet 'Samples'); n = 1
# [1] = compound concentrations:100 nM and 1000 nM (sheet 'Samples')
structure (smiles),measurement,setting,value
CN(C)Cc1ccc(-c2ccc3c(Nc4ccc(Oc5ccccn5)cc4)ccnc3c2)o1 [GW567148X],potency estimated from few doses,"EPHA4; compound concentrations: 100 nM and 1000 nM (sheet 'Samples'), CATDS: 2.1324962018011699E-2",0.824 µM
same,potency estimated from few doses,"EPHB2; compound concentrations: 100 nM and 1000 nM (sheet 'Samples'), CATDS: 2.3863521838316901E-2",0.615 µM
same,potency estimated from few doses,"EPHB4; compound concentrations: 100 nM and 1000 nM (sheet 'Samples'), CATDS: 2.5851405238779799E-2",0.509 µM
same,potency estimated from few doses,GSK3B; CATDS: 1.84231194054994E-2,1.3 µM
same,potency estimated from few doses,PLK4; CATDS: 1.8058867791982399E-2,1.39 µM
same,potency estimated from few doses,TNK2; CATDS: 2.9353794658715598E-2,0.386 µM
Cc1ccc(O)cc1Nc1ccnc2ccc(C(C)(C)C)cc12 [GW856805X],potency estimated from few doses,ACVR2B; CATDS: 2.76899291361602E-2,1.25 µM
same,potency estimated from few doses,"EPHA2; compound concentrations: 100 nM and 1000 nM (sheet 'Samples'), CATDS: 8.0596912814025104E-2",0.0185 µM
same,potency estimated from few doses,"EPHA4; compound concentrations: 100 nM and 1000 nM (sheet 'Samples'), CATDS: 7.4195620286495498E-2",0.022 µM
same,potency estimated from few doses,"EPHB2; compound concentrations: 100 nM and 1000 nM (sheet 'Samples'), CATDS: 6.5287043089823998E-2",0.0293 µM
same,potency estimated from few doses,"EPHB4; compound concentrations: 100 nM and 1000 nM (sheet 'Samples'), CATDS: 0.113366992887299",0.00972 µM
same,potency estimated from few doses,"TGFBR2; compound concentrations: 100 nM and 1000 nM (sheet 'Samples'), CATDS: 3.9995494154685202E-2",0.13 µM
CC(=O)N1CCN(c2ccc(Nc3nccc(-c4sc(C(C)C)nc4-c4cccc(NS(=O)(=O)c5ccccc5)c4)n3)cn2)CC1 [GSK1645872A],potency estimated from few doses,ADCK3; CATDS: 3.3548638845590201E-2,0.57 µM
same,potency estimated from few doses,CDKL5,1.68 µM
same,potency estimated from few doses,PLK4; CATDS: 4.4195990908193997E-2,0.331 µM
CN1CCc2ccc(Nc3nccc(-c4c(-c5cccc(NC(=O)c6c(F)cccc6F)c5)nc5ccccn45)n3)cc2C1.Cl [GSK1010829B],potency estimated from few doses,"MAP4K5; compound concentrations: 100 nM and 1000 nM (sheet 'Samples'), CATDS: 3.0196131161379001E-2",2.13 µM
same,potency estimated from few doses,"TAOK1; compound concentrations: 100 nM and 1000 nM (sheet 'Samples'), CATDS: 4.1687643746907199E-2",0.83 µM
CN1CCN(Cc2ccc(NC(=O)Nc3ccc(N(C)c4ccnc(Nc5ccc(CS(C)(=O)=O)cc5)n4)cc3)cc2)CC1.Cl [GW827654A],potency estimated from few doses,TNK2; CATDS: 6.4241949787580299E-2,0.295 µM
c1ccc(Oc2ccc(Nc3ccnc4cc(-c5ccc(CN6CCCCC6)o5)ccc34)cc2)nc1 [GW567143X],potency estimated from few doses,TNK2; CATDS: 3.98580587888741E-2,1.08 µM
N#Cc1cnc2cc(-c3cnc(CNCCN4CCOCC4)s3)ccc2c1Nc1ccc(Oc2ccccc2)cc1 [GW664114X],potency estimated from few doses,MAP2K2; CATDS: 6.4354786580358606E-2,0.499 µM
same,potency estimated from few doses,"MAP4K5; compound concentrations: 100 nM and 1000 nM (sheet 'Samples'), CATDS: 0.103025865385486",0.199 µM
Fc1cc(Cl)ccc1Nc1ccnc2cc(-c3ccc(CN4CCOCC4)o3)ccc12 [GW560109X],potency estimated from few doses,ACVR2B; CATDS: 7.2197051902398501E-2,0.673 µM
Nc1ncc(-c2cn[nH]c2)c2scc(-c3ccc4c(c3)CCN4C(=O)Cc3ccccc3)c12 [GSK2593067A],potency estimated from few doses,"MAP4K5; compound concentrations: 100 nM and 1000 nM (sheet 'Samples'), CATDS: 8.2420323237496707E-2",0.674 µM
CN1CCN(Cc2ccc(-c3ccc4c(Nc5ccc(Oc6ccccn6)cc5)ccnc4c3)o2)CC1 [GW567140X],potency estimated from few doses,MAP2K2; CATDS: 3.1784212717953002E-2,2.09 µM
same,potency estimated from few doses,TNK2; CATDS: 4.3541420759690502E-2,0.72 µM
Cc1cc(O)cc(C)c1/C=C/c1cncc(-c2nn[nH]n2)c1.Cl [GW441806A],potency estimated from few doses,BMPR1A,1.37 µM
same,potency estimated from few doses,"EPHA2; compound concentrations: 100 nM and 1000 nM (sheet 'Samples'), CATDS: 4.6112446535010898E-2",1.31 µM
CC(=O)N1CCN(c2ccc(Nc3nccc(-c4sc(C(C)C)nc4-c4cccc(NS(=O)(=O)c5cccc(Cl)c5)c4)n3)cn2)CC1 [GSK1660437A],potency estimated from few doses,PLK4; CATDS: 0.17154832295699199,0.114 µM
CS(=O)(=O)c1ccc(-c2cnc(N)c(C(=O)Nc3ccccc3)n2)cc1 [VE-821],potency estimated from few doses,ADCK3; CATDS: 0.149033723356022,1.37 µM
CN1CCN(c2ccc(Nc3nc(N)c(C(=O)c4ccc5c(c4)OCCO5)s3)cc2)CC1 [RO0505124-000],potency estimated from few doses,ADCK3; CATDS: 0.21536092464867401,0.935 µM
O=S(=O)(CCOCc1ccc(-c2ccc3ncnc(Nc4ccc(OCc5cccc(F)c5)c(Cl)c4)c3c2)o1)c1ccccc1 [GW615311X],potency estimated from few doses,"MAPK11; compound concentrations: 100 nM and 1000 nM (sheet 'Samples'), CATDS: 2.56124612703456E-2",1.65 µM
same,potency estimated from few doses,"SYK; compound concentrations: 100 nM and 1000 nM (sheet 'Samples'), CATDS: 2.2434221169995199E-2",2.3 µM
Fc1ccc(-c2c(-c3ccncc3)[nH]c3nccnc23)cc1 [RO1155697-000],potency estimated from few doses,TAOK1; [1],1.15 µM
N#Cc1cccc(Nc2nccc(-c3cnn4ncccc34)n2)c1 [GW778894X],potency estimated from few doses,GSK3B; CATDS: 5.9931823260346899E-2,0.0212 µM
same,potency estimated from few doses,NUAK1,0.792 µM
same,potency estimated from few doses,TGFBR2; [1],0.0357 µM
Nc1nc(N)c2nc(-c3ccccc3)[nH]c2n1 [SKF-12778],potency estimated from few doses,SYK; [1],1.85 µM
CC(=O)c1c(-c2ccncc2)[nH]c(-c2ccncc2)c1C [GW493036X],potency estimated from few doses,NQO2,1.11 µM
COc1cc2ncn(-c3cc(OCc4cccs4)c(C(N)=O)s3)c2cc1OC [GSK312948A],potency estimated from few doses,MAP4K5; [1],0.116 µM
CNc1nccc(-c2c(-c3ccc(F)cc3)ncn2C2CCN(C)CC2)n1 [SB-222903],potency estimated from few doses,MAPK11; [1],1.08 µM
Cl.Cn1c(=O)c(Cc2ccc(F)cc2F)cc2cnc(NC3CCOCC3)nc21 [RO3308757-001],potency estimated from few doses,EPHA2; [1],1.13 µM
same,potency estimated from few doses,EPHA4; [1],0.743 µM
same,potency estimated from few doses,EPHB2; [1],0.364 µM
same,potency estimated from few doses,EPHB4; [1],0.268 µM

# Source: publication PMC11062922 (Nature Chemical Biology, 2023)
